# Laboratory results as given in PubChem BioAssay (NCATS).
# Values joined by “and” are separate entries in the source; they are usually repeats but may differ in a detail not shown here. Identical values can stand only once. Inconclusive results are not listed. Where a call stands in place of a potency, no number is given. Active and inactive are the calls of the source. The call rests on the fitted dose curve; in most records, active means well fitted curve in the direction sought with a large enough effect; inconclusive means small, poorly fitted or top-dose-only effect, or another doubt; inactive means no such curve, though single readings can be large; an effect the other way counts as inactive or inconclusive.
# Experiments:
# [1] = qHTS Screen of the MIPE 4.0 Collection Against Ewings Sarcoma (TC32) (AID 1259256); further: nearly all actives have a fitted effect of over 45% in size; further: potency means the concentration at half of the fitted maximal effect
# In short: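 Dose series incubated 48 h with cells in RPMI plus 5% FBS, glutamine and penicillin/streptomycin; cell viability then quantified via CellTiter-Glo.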
# [2] = P-glycoprotein substrates identified in KB-3-1 adenocarcinoma cell line, qHTS therapeutic library screen (AID 1346986); further: nearly all actives have a fitted effect of over 60% in size;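 further: potency means the concentration at half of the fitted maximal effect; potency is for cytotoxicity meaning loss of cell viability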
# In short: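 KB-3-1 parental and colchicine-selected P-gp-overexpressing KB-8-5-11 cells (colchicine omitted during assay), 500 cells/well, dosed in dose-response for 72 h at 37 °C; CellTiter-Glo luminescence. Cytotoxic: curve class -1.1 to -2.4, max response >50%, AC50 < 10 uM.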
# [3] = qHTS assay to identify small molecule inhibitors of chordoma cells - UCH-1 (AID 1259355); further: nearly all actives have a fitted effect of over 55% in size; further: potency means the concentration at half of the fitted maximal effect; series mostly up to about 46 µM
# In short: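 Cells (800/well) were seeded and left overnight at 37 C, 5% CO2, then treated with drugs at 15 concentrations plus a combination mix of auranofin, camptothecin, doxorubicin, rubitecan and topotecan. Viability after 48hr was read by CellTiter-Glo luminescence.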
# [4] = qHTS assay to identify small molecule inhibitors of chordoma cells - UCH-2 (AID 1259356); further: series mostly up to about 46 µM
# [5] = Identifying Small Molecule Inhibitors of Pancreatic Cancer Stem Cells (A2780, Spheroid) (AID 1259357); details: Potency: A2780 spheroid viability; further: potency means the concentration at half of the fitted maximal effect;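 further: spheroids pre-formed over 14 days in stem cell medium on hydrogel; compound exposure lasted 48 h before the ATP luminescence read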
# In short: (§1)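 Pre-formed 14-day tumor spheroids or adherent cells dosed and incubated 48 h, 37C, 5% CO2. Viability assessed by CellTiter-Glo.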
# [6] = Identifying Small Molecule Inhibitors of Pancreatic Cancer Stem Cells (SN12C, Adherent) (AID 1259358);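 further: cell survival measured after 48 h of compound exposure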; further: potency means the concentration at half of the fitted maximal effect
# In short: (§2)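 Endpoint: ATP-based luminescence, 48 h drug exposure. Bortezomib at 9.2 uM final as full-kill control; DMSO vehicle as negative control; activity normalized between vehicle and cell-free wells.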
# [7] = Identifying Small Molecule Inhibitors of Pancreatic Cancer Stem Cells (A278, Adherent) (AID 1259361);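 further: viability read after 48 h compound exposure; nearly all actives have a fitted effect of over 35% in size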
# In short: as §2
# [8] = Identifying Small Molecule Inhibitors of Pancreatic Cancer Stem Cells (SN12C, Spheroid) (AID 1259360); details: Potency: SN12C spheroid viability; further: potency means the concentration at half of the fitted maximal effect
# In short: as §1
# [9] = Identifying Small Molecule Inhibitors of Pancreatic Cancer Stem Cells (Panc1, Spheroid) (AID 1259359); details: Panc1 spheroid cancer stem cell viability;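 further: potency means the concentration at half of the fitted maximal effect; compound exposure lasted 48 h before reading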
# In short: (§3)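 After a 4 h attachment period, compounds were pinned into wells and cultures held 48 h under standard incubator conditions. Viability was then measured as CellTiter-Glo luminescence following 10 min at room temperature.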
# [10] = Identifying Small Molecule Inhibitors of Pancreatic Cancer Stem Cells (Panc1, Adherent) (AID 1259362); details: Potency: viability; further: potency means the concentration at half of the fitted maximal effect
# In short: as §3
compound,measurement,setting,value
c1cnc2cc3c(cc2n1)C1CNCC3C1,Potency,[1],inactive
same,Potency,[2],inactive
CS(=O)(=O)OCCCCOS(C)(=O)=O,Potency,[3],inactive
same,Potency,[4],inactive
CCCOc1ccc2nc(NC(=O)OC)[nH]c2c1,Potency,[1],inactive
same,Potency,[4],inactive
same,Potency,[2],0.291 µM (active)
Cc1cc(C2CCCCC2)n(O)c(=O)c1,Potency,[1],2.64 µM (active)
same,Potency,[3],inactive
same,Potency,[2],6.51 µM (active)
Nc1ccn([C@@H]2O[C@H](CO)[C@@H](O)C2O)c(=O)n1 (some centres undefined),Potency,[1],inactive
same,Potency,[3],inactive
same,Potency,[4],inactive
same,Potency,[2],inactive
Cc1cccc(-c2[nH]ncc2-c2ccc3ncccc3n2)n1,Potency,[1],inactive
same,Potency,[5],inactive
same,Potency,[6],inactive
same,IC50 (viability decrease),[7],inactive
CCOC(=O)C(C)Oc1cccc2c(=O)n(CC(=O)Nc3ccc4c(c3)OCCO4)ccc12 (centres undefined),Potency,[1],3.32 µM (active)
same,Potency,[6],inactive
same,Potency,[8],inactive
same,Potency,[2],inactive
CC1=C(C(=O)O)N2C(=O)[C@@H](NC(=O)[C@H](N)C3=CCC=CC3)[C@H]2SC1,Potency,[1],inactive
same,Potency,[2],inactive
CCC[C@@H]1C[C@@H](C(=O)N[C@@H]([C@H]2O[C@H](SC)[C@H](O)[C@@H](O)[C@H]2O)[C@@H](C)O)N(C)C1,Potency,[1],inactive
same,Potency,[4],inactive
C[C@H](Cn1cnc2c(N)ncnc21)OCP(=O)(O)O,Potency,[1],inactive
same,Potency,[3],inactive
same,Potency,[4],inactive
same,Potency,[2],inactive
CC(C)[C@H](N)C(=O)OCCOCn1cnc2c(=O)[nH]c(N)nc21,Potency,[1],inactive
same,Potency,[3],inactive
same,Potency,[4],inactive
same,Potency,[2],inactive
Oc1ccc(OCc2ccccc2)cc1,Potency,[1],4.18 µM (active)
same,Potency,[3],inactive
same,Potency,[4],inactive
same,Potency,[2],inactive
CNC[C@H](O)c1ccc(O)c(O)c1,Potency,[1],38.2 µM (active)
same,Potency,[4],inactive
Cc1ccc(Nc2nccc(N(C)c3ccc4c(C)n(C)nc4c3)n2)cc1S(N)(=O)=O,Potency,[1],inactive
same,Potency,[6],18.7 µM (active)
same,Potency,[8],inactive
Cc1cc2c(s1)Nc1ccccc1N=C2N1CCN(C)CC1,Potency,[1],inactive
same,Potency,[3],inactive
same,Potency,[4],inactive
same,Potency,[2],inactive
C[C@@H](N)C1CCC(C(=O)Nc2ccncc2)CC1 (some centres undefined),Potency,[1],inactive
same,Potency,[6],inactive
same,Potency,[8],inactive
same,IC50 (viability decrease),[7],inactive
CCN(CC)CCOc1ccc(Nc2ncc3cc(-c4c(Cl)cccc4Cl)c(=O)n(C)c3n2)cc1,Potency,[1],2.64 µM (active)
same,Potency,[5],13.2 µM (active)
same,Potency,[6],0.662 µM (active)
same,Potency,[9],1.05 µM (active)
same,Potency,[8],16.6 µM (active)
same,IC50 (viability decrease),[7],1.48 µM (active)
same,Potency,[10],0.296 µM (active)
CN(C)CCc1c[nH]c2ccc(Cn3cncn3)cc12,Potency,[1],inactive
same,Potency,[3],inactive
same,Potency,[4],inactive
same,Potency,[2],inactive
Oc1ccc2ccccc2c1SSc1c(O)ccc2ccccc12,Potency,[1],23.5 µM (active)
same,Potency,[2],inactive
CC(C)c1ccc2oc3nc(N)c(C(=O)O)cc3c(=O)c2c1,Potency,[1],inactive
same,Potency,[3],inactive
same,Potency,[4],inactive
same,Potency,[2],inactive
Cc1nccn1CC1CCc2c(c3ccccc3n2C)C1=O (centres undefined),Potency,[1],13.2 µM (active)
same,Potency,[2],inactive
Cc1cc(Cl)ccc1OCCCC(=O)NO,Potency,[1],11.8 µM (active)
same,Potency,[2],inactive
CC(=O)NC[C@H]1CN(c2ccc(N3CCOCC3)c(F)c2)C(=O)O1,Potency,[3],inactive
same,Potency,[4],inactive
CC1(C)CCC(C)(C)c2cc(NC(=O)c3ccc(C(=O)O)cc3)ccc21,Potency,[3],inactive
same,Potency,[4],inactive
CCCCc1ccc2nc(NC(=O)OC)[nH]c2c1,Potency,[1],inactive
same,Potency,[4],inactive
CCOc1cc(CC(=O)N[C@@H](CC(C)C)c2ccccc2N2CCCCC2)ccc1C(=O)O,Potency,[1],inactive
same,Potency,[3],inactive
same,Potency,[4],inactive
same,Potency,[2],inactive
CCC1=C(C)CN(C(=O)NCCc2ccc(S(=O)(=O)NC(=O)NC3CCC(C)CC3)cc2)C1=O (centres undefined),Potency,[1],inactive
same,Potency,[4],inactive
COc1cc2c(N3CCN(C(=O)Nc4ccc(OC(C)C)cc4)CC3)ncnc2cc1OCCCN1CCCCC1,Potency,[1],18.7 µM (active)
same,Potency,[6],inactive
same,Potency,[8],inactive
O=c1ccc2ccc(O)c(O)c2o1,Potency,[1],13.2 µM (active)
same,Potency,[2],inactive
S=c1nc[nH]c2nc[nH]c12,Potency,[1],3.32 µM (active)
same,Potency,[4],inactive
same,Potency,[6],38.2 µM (active)
same,IC50 (viability decrease),[7],1.71 µM (active)
same,Potency,[10],5.4 µM (active)
C[C@H](Cc1ccc(O)c(O)c1)[C@@H](C)Cc1ccc(O)c(O)c1,Potency,[1],13.2 µM (active)
same,Potency,[4],inactive
CCC(C)(Oc1ccc(C2(c3ccc(OC(C)(CC)C(=O)O)cc3)CCCCC2)cc1)C(=O)O (centres undefined),Potency,[1],inactive
same,Potency,[3],inactive
same,Potency,[4],inactive
same,Potency,[2],inactive
N[C@@H](Cc1cc(I)c(Oc2cc(I)c(O)c(I)c2)c(I)c1)C(=O)O,Potency,[1],3.72 µM (active)
same,Potency,[3],inactive
same,Potency,[4],inactive
same,Potency,[2],inactive
Cc1cc2cc3c(C)cc(=O)oc3c(C)c2o1,Potency,[1],16.6 µM (active)
same,Potency,[3],inactive
same,Potency,[4],inactive
same,Potency,[2],inactive
O=C(NC(Cc1cc(=O)[nH]c2ccccc12)C(=O)O)c1ccc(Cl)cc1 (centres undefined),Potency,[1],inactive
same,Potency,[3],inactive
same,Potency,[4],inactive
same,Potency,[2],inactive
CC(C)C[C@H](NC(=O)[C@H](Cc1ccccc1)NC(=O)c1cnccn1)B(O)O,Potency,[1],0.0372 µM (active)
same,Potency,[3],12.6 nM (active) and 6.3 nM (active)
same,Potency,[6],0.0166 µM (active)
same,Potency,[9],0.0017 µM (active)
same,Potency,[8],0.0105 µM (active)
same,IC50 (viability decrease),[7],0.0037 µM (active)
same,Potency,[10],0.0148 µM (active)
